Data taken from PubChem BioAssay.
The source made the active and inactive calls.

The compounds below were run against NADPH oxidase 2 (Homo sapiens) (UniProt P04839) (assay: NOX2-dependent H2O2 signal modulators, primary screen, NOX inhibitor project, cell-based, HEK293-NOX2, PMA-stimulated, Amplex Red fluorescence (AID 1159; also: test concentration not given here)). Conditions: 45 min, higher = more signal, called active from +8 up or from −8 down.
Chain of NADPH oxidase 2 (Homo sapiens) (P04839 whole entry, looked up): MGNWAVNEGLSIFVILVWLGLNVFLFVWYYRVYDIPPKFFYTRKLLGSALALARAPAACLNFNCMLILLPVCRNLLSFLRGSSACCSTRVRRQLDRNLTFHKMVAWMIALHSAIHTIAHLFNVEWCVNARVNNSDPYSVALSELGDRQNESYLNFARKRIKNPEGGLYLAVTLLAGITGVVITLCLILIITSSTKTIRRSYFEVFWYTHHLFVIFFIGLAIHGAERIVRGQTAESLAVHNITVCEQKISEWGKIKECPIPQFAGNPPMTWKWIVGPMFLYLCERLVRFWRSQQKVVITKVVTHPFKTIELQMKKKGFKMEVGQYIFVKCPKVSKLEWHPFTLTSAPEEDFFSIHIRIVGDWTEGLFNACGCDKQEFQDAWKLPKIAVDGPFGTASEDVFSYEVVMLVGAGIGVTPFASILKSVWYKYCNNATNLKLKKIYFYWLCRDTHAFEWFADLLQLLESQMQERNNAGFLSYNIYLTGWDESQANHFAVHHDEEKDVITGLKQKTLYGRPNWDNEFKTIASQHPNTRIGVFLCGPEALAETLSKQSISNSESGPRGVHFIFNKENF

z-score, inactive:
COC(=O)[C@@]1(Cc2ccc(OC)cc2)[C@H]2c3cc(C(=O)N4CCCC4)n(Cc4cc(C)n(C)n4)c3C[C@H]2CN1C(=O)c1ccccc1 0.755
C=C(CCCC)C(=O)CC[C@H](OC(C)=O)c1ccc(OCCO)cc1 -3.16
COc1ccc(C(=O)Nc2cccc(CN3C(=O)[C@]4(O[C@H](CCn5cc([C@H](O)c6ccccc6)nn5)[C@@H]([Si](C)(C)c5ccc(OC)cc5)[C@@H]4C)c4ccccc43)c2)cc1 -0.498
COCCOC(=O)N1C(=O)[C@@]2(c3cc(C#CC4=CCCCC4)ccc31)[C@H](C(=O)N1CCCCCCC1)[C@H]1C(=O)O[C@H](c3ccccc3)[C@H](c3ccccc3)N1[C@@H]2c1ccc(OCCO)cc1 0.983
C=C(CCCC)/C(=C/C[C@H](OC(C)=O)c1ccc(OCCO)cc1)c1cc(C(=O)OC)ccc1OC -0.338
COc1ccc([Si](C)(C)[C@H]2[C@H](CC(=O)N3CCC[C@H]3CO)O[C@@]3(C(=O)N(Cc4ccc(N5CCC5=O)cc4)c4ccccc43)[C@@H]2C)cc1 1.93
[N-]=[N+]=NCc1ccccc1[C@@H]1OC(c2ccc(OCCCO)cc2)=N[C@]1(Cc1ccccc1N=[N+]=[N-])C(=O)NCCN1CCOCC1 -2.49
O=C1C[C@@](C(=O)NCC(F)(F)F)(c2ccc([N+](=O)[O-])cc2)[C@@H](c2ccc(CO)cc2)N1CC12CC3CC(CC(C3)C1)C2 -0.178

These compounds were tested against NADPH oxidase 4 (Homo sapiens) (UniProt Q9NPH5) (assay: NOX4-dependent H2O2 signal modulators, primary screen, NOX inhibitor project, cell-based, HEK293-NOX4, tetracycline-induced, Amplex Red fluorescence (AID 1160)). Conditions: 45 min, higher = more signal, called active from +8 up or from −8 down.
Chain of NADPH oxidase 4 (Homo sapiens) (Q9NPH5 whole entry, looked up): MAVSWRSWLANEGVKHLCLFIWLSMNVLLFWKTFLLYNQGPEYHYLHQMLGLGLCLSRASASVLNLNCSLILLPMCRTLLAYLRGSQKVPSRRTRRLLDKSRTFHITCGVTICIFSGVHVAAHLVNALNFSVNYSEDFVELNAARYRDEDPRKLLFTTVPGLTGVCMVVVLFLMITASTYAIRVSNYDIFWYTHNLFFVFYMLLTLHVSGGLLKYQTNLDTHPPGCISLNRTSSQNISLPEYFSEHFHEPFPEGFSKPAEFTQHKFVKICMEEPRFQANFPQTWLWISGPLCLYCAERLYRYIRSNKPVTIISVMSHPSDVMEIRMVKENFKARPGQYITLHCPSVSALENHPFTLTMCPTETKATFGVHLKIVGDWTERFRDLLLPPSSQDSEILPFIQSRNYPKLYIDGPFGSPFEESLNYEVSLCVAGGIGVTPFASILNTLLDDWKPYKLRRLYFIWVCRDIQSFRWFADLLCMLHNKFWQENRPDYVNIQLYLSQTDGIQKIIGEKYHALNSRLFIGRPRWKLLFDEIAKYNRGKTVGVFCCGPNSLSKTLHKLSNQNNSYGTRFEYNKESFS

z-score, inactive:
C=CCC(OC(C)=O)[C@@H]1[C@@H](N(Cc2cc3ccccc3o2)C(=O)c2ccc(-c3ccccc3)cc2)c2cc(OCCCO)ccc2N1C(=O)Cc1ccc(OC)cc1 (stereo not given in full) -0.918
COCC(=C=CC[C@@H](O)c1ccc(OCCO)cc1)CCO -0.406
CC(C)(C)OC(=O)CC[C@]12N=C(c3ccc(OCCCO)cc3)O[C@H]1c1ccccc1N(Cc1ccccc1)C2=O 0.102
O=C1OCCC/C=C\[C@H]2OC34C=CCN(c5ccc6ccccc6c5)C(=O)[C@H]3N(CCCO)C(=O)[C@@H]4C12 (stereo not given in full) 1.14
C=C/C=C/[C@@H]1C(=C)CN([C@@H](Cc2ccccc2)C(=O)OC)[C@H]1[C@@H](O)Cc1ccccc1 -0.199
O=C1NC(=O)C2C1C=CC(C(O)c1ccccn1)N2Nc1ccc(Cl)cc1Cl (stereo not given) -4.83
CC(C)C[C@@H]1NC(=O)CNC(=O)[C@@]23C(=O)N[C@@H](Cc4ccccc4)C2[C@H](C)[C@@]2(C)O[C@H]2C3/C=C/C/C=C\CNC1=O (stereo not given in full) 1.1
CCOC(=O)C1=C[C@@H](c2ccccc2)N(S(=O)(=O)c2ccc(C)cc2)[C@H]1c1ccccc1 -0.395
[N-]=[N+]=NCc1ccccc1C[C@]1(C(=O)N2CCOCC2)COC(c2ccc(OCCCO)cc2)=N1 -0.698
COCCOC(=O)N1C(=O)[C@@]2(c3cc(C#Cc4ccc(OC)cc4)ccc31)[C@H](C(=O)NC[C@H](O)c1ccccc1)[C@H]1C(=O)O[C@H](c3ccccc3)[C@H](c3ccccc3)N1[C@@H]2c1ccc(OCCO)cc1 -2.17
COCCOC(=O)N1C(=O)[C@@]2(c3cc(C#CCC(C(=O)OC)C(=O)OC)ccc31)[C@H](c1ccc(OCCO)cc1)N1[C@H](c3ccccc3)[C@H](c3ccccc3)OC(=O)[C@H]1[C@@H]2C(=O)Nc1nc2ccccc2s1 0.647
COCCOC(=O)N1C(=O)[C@@]2(c3cc(C#CCNC(N)=O)ccc31)[C@H](c1ccc(O)cc1)N1[C@H](c3ccccc3)[C@H](c3ccccc3)OC(=O)[C@H]1[C@@H]2C(=O)N1CCN(c2ncccn2)CC1 -0.121
COc1cc(C(O)C2C=CC3C(=O)N(Cc4ccccc4)C(=O)C3N2n2cnnc2)cc(OC)c1OC (stereo not given) -0.564
CCCCC=C[C@@H](NC(=O)c1ccccc1)c1ccccc1 -2.77
COc1ccc([Si](C)(C)[C@@H]2[C@@H](CC(=O)N3Cc4ccccc4C[C@H]3CO)O[C@]3(C(=O)N(c4ccccc4)c4ccccc43)[C@H]2C)cc1 0.71
CCOC(=O)C1=CCC(c2ccccc2)N(S(=O)(=O)c2ccc([N+](=O)[O-])cc2)C1 (stereo not given) -0.114
[N-]=[N+]=NCc1ccccc1[C@@H]1OC(c2ccc(OCCCO)cc2)=N[C@]1(Cc1ccccc1N=[N+]=[N-])C(=O)N1CCCCC1 0.924
